Screening results: PubChem BioAssay, several laboratories
CDK5 inh = blocks human CDK5/p35 kinase activity | Q00535+Q15078 | inhibition, % at 10 µM | Recombinant CDK5/p35, ADP-Glo luminescence, 60 min | 0.01% of 330,000 active;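 active = highest replicate inhibition of at least 50% and at least 75% of replicates reaching 50%; inconclusive = only one of the two criteria met; inactive = both criteria failed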;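 also: plate controls were DMSO neutral control for no effect and GW8510 at 10 µM for full effect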
Target sequence (Q00535 whole entry, looked up): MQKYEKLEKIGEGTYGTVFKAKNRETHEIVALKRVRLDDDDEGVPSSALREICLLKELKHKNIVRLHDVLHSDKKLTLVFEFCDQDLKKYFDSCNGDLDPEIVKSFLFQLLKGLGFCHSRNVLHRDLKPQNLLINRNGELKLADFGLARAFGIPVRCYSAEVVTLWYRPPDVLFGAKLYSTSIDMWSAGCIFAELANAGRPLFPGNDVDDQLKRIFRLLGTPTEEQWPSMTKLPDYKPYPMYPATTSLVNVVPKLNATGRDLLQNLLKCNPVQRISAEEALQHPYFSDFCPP
Target sequence (Q15078 whole entry, looked up): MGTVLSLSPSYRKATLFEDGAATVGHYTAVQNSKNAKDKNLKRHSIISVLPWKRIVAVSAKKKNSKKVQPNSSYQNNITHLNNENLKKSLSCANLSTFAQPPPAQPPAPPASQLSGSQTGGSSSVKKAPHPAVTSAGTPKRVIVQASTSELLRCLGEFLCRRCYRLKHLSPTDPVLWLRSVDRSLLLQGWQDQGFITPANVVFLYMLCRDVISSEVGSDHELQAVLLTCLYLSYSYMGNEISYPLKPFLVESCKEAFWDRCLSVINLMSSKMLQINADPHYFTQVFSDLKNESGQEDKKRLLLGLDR
SMARCA2 act = SMARCA2 function activation, primary screen. 1% of 370,000 active. MG213 cells, MMTV-luciferase reporter, dexamethasone, overnight. activation, % at 9.1 µM; in the data active = activation above about 7.8%;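 also: 0% = vehicle wells and 100% = reference activator wells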
Rtt109 Vps75 = C. albicans Rtt109 histone acetyltransferase inhibition. purified Rtt109/Vps75, ThioGlo CoA-SH fluorescence, 4 h. inhibition, % at 34.9 µM. 0.16% of 330,000 active;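 active = inhibition of at least 50% in every replicate; inconclusive = best replicate reaches 50% inhibition but some replicates fall short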
dFosB activator = activators of mouse delta FosB homodimer. P13346. purified delta FosB, TAMRA-CDK5 oligo fluorescence polarization; percent of positive-control signal above neutral wells. activation, % at 25 µM. 0.99% of 340,000 active;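 active = mean activation above about 17%, with every replicate also reaching it, limit read from the data, passing the limit was not always enough; inconclusive = only one of the two conditions met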
esBAF inh = inhibitors of esBAF chromatin remodeling in mouse ES cells; 2% of 350,000 active; reporter increase, % at 12.5 µM; Bmi1-luciferase knock-in reporter, 24 h; 100% = twice the neutral-well signal; in the data active = activation above about 40%; inconclusive = no clear call, values can overlap the other calls;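 also: 0% = median of the plate's neutral control wells and 100% = double that signal; a rise in the Bmi1 reporter signal indicates esBAF inhibition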
DYRK1A inh = Dyrk1A (rat) kinase inhibition. Q63470. ADP-Glo luminescence, NFATc1 peptide. inhibition, % at 12.5 µM. 0.43% of 310,000 active. AID 504441; in the data active = inhibition above about 50%;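 also: plate controls were vehicle with enzyme for no effect and no enzyme for full effect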
SMARCA2 act conf = confirmation of SMARCA2 (BRM) function activators; shares compounds with SMARCA2 act; MG213 cells, MMTV-luciferase with dexamethasone, luminescence, overnight; MG213 cells expressing E1A, Rb sequestered; DMSO wells 0%, reference activator 100%; activation, % at 9.1 µM; 30% of 3,500 active;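 active = activation above its plate's cutoff, the mean activation of tested wells plus 3 SD, cut at about 7.9% in these data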
GAL4-VP16 Luc = counter-screen for SMARCA2 activators: GAL4-VP16 luciferase reporter activation | shares compounds with SMARCA2 act | HEK293 GAL4-VP16 pG5luc reporter, luciferase luminescence; scaled: DMSO wells 0%, SAHA wells 100% | activation, % at 9.1 µM | 41% of 3,500 active | AID 686939;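 active = activation above the solvent-only control well mean plus 3 SD, averaged across control plates, cut at about 5.2% in these data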
* marks the source's active call; other numbers are inactive results; ! = not active in a repeat. This is a sample that favours compounds with a hit; in the whole collection about 3.2% have one here.

Screening C[C@H](CO)N1C[C@H](C)[C@@H](CN(C)C(=O)CCN(C)C)OCc2ccccc2-c2c(n(C)c3ccccc23)C1=O returned esBAF inh -19.
For COc1ccc(N2C(=O)C3C(C2=O)C(C(=O)c2ccc(Cl)cc2)N2CCCC32)cc1 (configuration not stated) the results were CDK5 inh 0, SMARCA2 act 12*, Rtt109 Vps75 0, dFosB activator -9, SMARCA2 act conf 2 and GAL4-VP16 Luc -1.
`O=C(Nc1ccc(F)cc1F)C1CCN(S(=O)(=O)c2cccnc2)CC1` gave CDK5 inh 0, SMARCA2 act 8.3*, Rtt109 Vps75 0, dFosB activator -1, esBAF inh 2, DYRK1A inh 0, SMARCA2 act conf 0 and GAL4-VP16 Luc 0.
CC(C)c1cc(C(=O)Nc2ccc3c(c2)OCO3)no1 was read as CDK5 inh 1, SMARCA2 act 8.0*, Rtt109 Vps75 4, dFosB activator -6, esBAF inh 1, DYRK1A inh 4, SMARCA2 act conf 3 and GAL4-VP16 Luc 9.1*.
For Cc1ccnc(NC(=O)CCCOc2cc(=O)n(C)c3ccccc23)c1 the results were CDK5 inh 0, SMARCA2 act 22*!, Rtt109 Vps75 -4, dFosB activator -11, esBAF inh -5, DYRK1A inh 6, SMARCA2 act conf 9.1* and GAL4-VP16 Luc 0.
For O=C(c1cc(-c2ccccc2)nc2ccccc12)N1CCCC1 the results were CDK5 inh 2, SMARCA2 act -1, Rtt109 Vps75 -5, dFosB activator -5, esBAF inh -3 and DYRK1A inh -8.
For O=C(CC1CC1)N[C@H]1CC[C@@H](CCNS(=O)(=O)c2ccc(F)cc2)O[C@H]1CO the results were esBAF inh -2.
CCC(=O)N1CC[C@@H]2[C@@H](CO)Nc3ccc(-c4cccc(C#N)c4)cc3[C@@H]21 was read as esBAF inh -1.
O=c1oc(-c2ccc(Br)o2)nc2ccccc12 was read as CDK5 inh -1, SMARCA2 act 14*, Rtt109 Vps75 33, dFosB activator -16, esBAF inh 8, SMARCA2 act conf 7 and GAL4-VP16 Luc 3.
`Cc1ccc2oc(C(=O)Nc3cc(C)on3)c(C)c2c1` gave CDK5 inh 1, SMARCA2 act 9.4*, Rtt109 Vps75 5, dFosB activator -16, esBAF inh 37, DYRK1A inh 2, SMARCA2 act conf 8.2* and GAL4-VP16 Luc 8.0*.
For N#Cc1nc(-c2cccs2)oc1NCc1ccccc1 the results were CDK5 inh 0, SMARCA2 act 2, Rtt109 Vps75 -8, dFosB activator 0, esBAF inh -3 and DYRK1A inh 33.
`C(=NN=C(NN=Cc1cccs1)NN=Cc1cccs1)c1cccs1` gave CDK5 inh 4, SMARCA2 act 12*, Rtt109 Vps75 3, dFosB activator 21*, esBAF inh 27, DYRK1A inh 0, SMARCA2 act conf -2 and GAL4-VP16 Luc 5.
Screening CC(C)CC#Cc1ccc2c(c1)O[C@@H](CN(C)S(=O)(=O)c1cccc(F)c1)[C@H](C)CN([C@H](C)CO)S2(=O)=O returned esBAF inh -3.
Screening CCCC#Cc1cnc2c(c1)C(=O)N([C@@H](C)CO)C[C@@H](C)[C@@H](CN(C)Cc1ccncc1)O2 returned esBAF inh 1.
Screening C[C@H]1CN([C@@H](C)CO)C(=O)Cc2cc(NC(=O)NC3CCCCC3)ccc2O[C@@H]1CN(C)C(=O)Nc1ccc2c(c1)OCO2 returned esBAF inh -1.
For C[C@@H]1CN([C@@H](C)CO)C(=O)c2cc(NC(=O)Cc3ccccc3)ccc2O[C@@H]1CN(C)Cc1ccc(Cl)c(Cl)c1 the results were esBAF inh 5.
COc1cccc(NC(=O)CCC2CCN(C(=O)C3CC=CCC3)CC2)c1 (configuration not stated) was read as CDK5 inh -8, SMARCA2 act 8.0*, Rtt109 Vps75 0, dFosB activator -8, esBAF inh -5, DYRK1A inh 8, SMARCA2 act conf -3 and GAL4-VP16 Luc 2.
For C[C@@H]1CN([C@H](C)CO)C(=O)c2cc(/C=C/c3ccccc3)cnc2O[C@@H]1CN(C)C(=O)CN1CCOCC1 the results were esBAF inh -12.
c1ccc2c(c1)CCN(C1=Nc3cccc4cccc1c34)C2 was read as CDK5 inh 2, SMARCA2 act 12*, Rtt109 Vps75 -58, dFosB activator 12, DYRK1A inh 17, SMARCA2 act conf 4 and GAL4-VP16 Luc 3.
`CC(C)C[C@@H](CSc1ccc(Br)cc1)N1CCN(C)CCC1=O` gave CDK5 inh 1, SMARCA2 act 8.2*, Rtt109 Vps75 -7, dFosB activator 6, esBAF inh 44*, SMARCA2 act conf 9.0* and GAL4-VP16 Luc 9.2*.
`COc1ccc(C(=O)Cc2ccc3c(c2)OCO3)c(O)c1` gave CDK5 inh 1, SMARCA2 act 8.2*, Rtt109 Vps75 0, dFosB activator 3, DYRK1A inh -7, SMARCA2 act conf 1 and GAL4-VP16 Luc 8.9*.
For CCOc1cc2[nH]c(=S)n(Cc3ccc(C(=O)NCCCOC)cc3)c(=O)c2cc1OCC the results were CDK5 inh 0, SMARCA2 act -1, Rtt109 Vps75 3, dFosB activator 1, esBAF inh 13 and DYRK1A inh -2.
For Nc1nc(SCc2ccc(Cl)cc2)[nH]c(=O)c1-c1ccccc1 the results were CDK5 inh 0, SMARCA2 act -4, Rtt109 Vps75 5, dFosB activator -10, esBAF inh 5 and DYRK1A inh 1.
For O=C(OCc1cc(=O)oc2cc(O)ccc12)c1cc(S(=O)(=O)N2CCOCC2)ccc1F the results were CDK5 inh -2, SMARCA2 act 8.4*, Rtt109 Vps75 -7, dFosB activator -12, esBAF inh 3, DYRK1A inh 1, SMARCA2 act conf 12* and GAL4-VP16 Luc -1.
O=C(Nc1nnc(SCc2ccccc2F)s1)C1=COCCO1 was read as CDK5 inh 2, SMARCA2 act 4, Rtt109 Vps75 11, dFosB activator -3, esBAF inh 21 and DYRK1A inh 10.
`c1coc(-c2nnc(-c3ccc4c(c3)OCO4)o2)c1` gave SMARCA2 act 10*, SMARCA2 act conf 8.4* and GAL4-VP16 Luc 11*.
